# Measured values from PubChem BioAssay AID2462 (Broad Institute, 2010).
# Among all 330,000 compounds or so, about 220 (0.067%) were called active.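 The calls were made as follows: active = over half of replicate activation scores above 10%, or exactly half above 10 with the replicate mean above 10; inconclusive = replicate mean below 10 yet half the replicates above 10; inactive = over half of replicates below 10.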 What follows is part of a selection rich in actives, with near analogues and random picks from the rest.
# Assay: inducers of caspase signal in A1-primed MEFs – cell-based, luminescence, HTS, A1 inhibitor project, primary screen (AID 2462)
# Settings: MEF A1-2A-BIM cells, Caspase-Glo 3/7 luminescence, 3 h; stronger effect = higher value; percent of clofoctol response, vehicle zero; concentration not given here
row,SMILES,caspase activation
1,COc1cc2c(cc1NC(=O)COC(=O)/C=C/c1ccccc1)oc1ccccc12,8.52% (active)
2,CCOC(=O)C(NC(=O)CC(C)C)(Nc1sc2c(c1C(N)=O)CCCC2)C(F)(F)F (configuration not stated),0.722% (inactive)
3,O=C1CC(Cc2ccccc2)C(=O)N1c1ccc(Cl)cn1 (configuration not stated),-0.386% (inactive)
4,O=C(NNC(=O)c1cccc(S(=O)(=O)Nc2ccc(Cl)cc2)c1)c1ccc(=O)[nH]c1,-1.36% (inactive)
5,Cc1[nH]n(-c2ccccc2)c(=O)c1/C=N/NC(=O)c1ccoc1C,-3.41% (inactive)
6,Cc1ccc(CNC(=O)C2CCCN2C(=O)NCc2ccccc2)cc1 (configuration not stated),0.299% (inactive)
7,COc1cc(SC#N)ccc1N=Cc1c(C)[nH]n(-c2ccc(C)cc2)c1=O,11.1% (active)
8,O=[N+]([O-])C(=c1ccc2c(c1)N1C3=C(CCCC3)CC3CCCCC31N=2)[N+](=O)[O-] (configuration not stated),6.39% (active)
9,CCOC(=O)/C(=N\Nc1ccccc1[N+](=O)[O-])c1csc(Nc2ccccc2)n1,-0.494% (inactive)
10,O=C(NNS(=O)(=O)c1c(F)cc(F)c(Cl)c1F)C12CC3CC(CC(C3)C1)C2,0.494% (inactive)
11,Cn1c(C(=O)O)ccc1S(=O)(=O)N(Cc1ccccc1)Cc1ccccc1,-0.442% (inactive)
12,COc1ccccc1CNC(=O)CCCNS(=O)(=O)c1cccc2nsnc12,0.433% (inactive)
13,CCOc1ccccc1NC(=O)NC1CCCCCCC1,-0.841% (inactive)
14,CSc1nnnn1-c1c(C)cc(C)cc1C,-0.157% (inactive)
15,O=C1CCC(C(=O)N2CCC(O)(c3ccccc3)CC2)CN1CCc1ccccc1 (configuration not stated),0.199% (inactive)
16,COc1ccc(N2CCN(C(=O)CCSCc3ccccc3F)CC2)cc1,-0.325% (inactive)
17,CCOCCn1[nH]c2ccccc2c1=O,-0.169% (inactive)
18,CCC1CCCCN1CCCNC(=O)c1cc2c(Cl)nc3ccccc3c2s1 (configuration not stated),-0.978% (inactive)
19,COc1cc(C(=O)NC2CCN(Cc3ccccc3)CC2)cc(Cl)c1OC(C)C,-0.406% (inactive)
20,O=C(Nc1nnc(C2=COCCO2)o1)c1ccc([N+](=O)[O-])s1,-4.99% (inactive)
21,CCC(C)NC(=O)N[C@@H](CCSC)C(=O)O (some centres not stated),0.604% (inactive)
22,Cc1ccc(C(C[N+](=O)[O-])c2c(C)cc3ccccn23)cc1 (configuration not stated),1.62% (inactive)
23,Cc1ccc(-n2c(SCC(=O)Nc3ncc(Cl)cc3Cl)nc3ccccc32)cc1,0.221% (inactive)

row,SMILES,caspase activation
1,CC(=O)Nc1ccc(C(=O)OCC(=O)Nc2ccc([N+](=O)[O-])cc2C(F)(F)F)cc1,0.347% (inactive)
2,CCOC(=O)c1c(-c2cccc(N)c2)cn2ccccc12,0.104% (inactive)
3,O=C(COc1ccc([N+](=O)[O-])cc1Cl)Nc1ccc2[nH]c(=O)[nH]c2c1,-0.19% (inactive)
4,Cc1ccc(NC(=O)/C(=C/c2ccc([N+](=O)[O-])cc2)NC(=O)c2ccccc2)cc1,-0.427% (inactive)
5,O=C(NCc1ccco1)c1ccc([N+](=O)[O-])cc1Cl,1.19% (inactive)
6,Nc1ccccc1SC(C[N+](=O)[O-])c1ccccc1 (configuration not stated),9.45% (active)
7,O=C(CCc1nnc2ccc(NCc3ccccc3Cl)nn12)NCC1CCN(C2CCCC2)C1 (configuration not stated),-0.323% (inactive)
8,Cc1ccc(S(=O)(=O)c2c[nH]c3ccc(C)cc3c2=O)cc1,-2.55% (inactive)
9,O=C(C1CCCO1)N1CCN(C(=S)NC2CC2)CC1 (configuration not stated),-0.789% (inactive)
10,CC(C)CC(=O)c1c[nH]c(C(=O)NCc2ccccc2)c1,6.29% (active)
11,Cc1ccc(-n2ncc3c2CC(C)(C)CC3NC(=O)CCc2cnn(C)c2)cc1 (configuration not stated),0.222% (inactive)
12,O=C(c1cc2ccccc2o1)N1CCN(S(=O)(=O)c2ccc(Cl)s2)CC1,-0.105% (inactive)
13,Cc1cc(=O)[nH]c(S)c1C#N,0.51% (inactive)
14,CC12CCC(C(=O)N(NC(=O)c3ccccc3O)C1=O)C2(C)C (configuration not stated),1.44% (inactive)
15,CCC(C)N(C(=O)COC(=O)C1C(C(=O)OC)=C(C)NC(C)=C1C(=O)OC)C1CCS(=O)(=O)C1 (configuration not stated),-0.124% (inactive)
16,COc1ccc(OC)c(/C=C/C(=O)c2ccc3c(c2)OCO3)c1,-0.508% (inactive)
17,Cc1cc(C)n(S(=O)(=O)c2cccc([N+](=O)[O-])c2)n1,0.962% (inactive)
18,Cc1ccc2cc3cc(C(=O)N4CCCCCC4)oc3nc2c1,0.083% (inactive)
19,Cc1cc(NC(=O)CSc2nnc(-c3ccco3)n2N)no1,-0.817% (inactive)
20,CCc1ccc(/C=N/NC(=O)c2ccc(OC3CCCC3)cc2)s1,-0.334% (inactive)
21,Cc1ccc(-n2ncc3c2CC(C)(C)CC3NC(=O)Cc2c(C)noc2C)cc1 (configuration not stated),1.06% (inactive)
22,OCCC1CN(Cc2cnc(-c3ccccc3)s2)CCN1CCc1ccccc1 (configuration not stated),0.493% (inactive)
23,CCCN(c1ccc(C)cc1)c1nc(=O)c2cccnc2s1,0.23% (inactive)

row,SMILES,caspase activation
1,CN(C)c1ccc(Nc2c3c4c(cccc4n(C)c2=O)C(=O)c2ccccc2-3)cc1,-0.124% (inactive)
2,O=C(Cn1ccc2cc(S(=O)(=O)N3CCCC3)ccc21)NCc1ccccc1,-0.143% (inactive)
3,CCC1=NN(C(=O)Cc2ccc([N+](=O)[O-])cc2)C(O)(c2ccc(Br)cc2)C1 (configuration not stated),1.08% (inactive)
4,CCS(=O)(=O)c1cc([N+](=O)[O-])c(Sc2ccccc2N)s1,1.52% (inactive)
5,COc1ccc(Nc2ccc([N+](=O)[O-])cn2)cn1,-0.342% (inactive)
6,O=c1c2ccccc2ccc2ccc(P(=O)(O)O)cc12,0.843% (inactive)
7,O=C(NCCc1ccco1)C(=O)NCCC1CCCCN1S(=O)(=O)c1ccccc1 (configuration not stated),0.605% (inactive)
8,Cc1ccc(N/N=C2\COC(C)(C)CC2=O)cc1,0.0616% (inactive)
9,CCOC(=O)c1c(C)n(C)c2ccc(OC)c(NS(=O)(=O)CC)c12,-0.135% (inactive)
10,COc1ccc(C[C@H]2CN3C(=NC[C@H]3C)N2CCNC(=O)CCC2CCCCC2)cc1,0.277% (inactive)
11,Cc1ccc(-n2[nH]c(C)c(/C=N/NC(=O)c3cccc([N+](=O)[O-])c3)c2=O)cc1C,-4.49% (inactive)
12,CCn1ncc(CNC(=O)C2(C)CC2(Br)Br)c1C (configuration not stated),-0.282% (inactive)
13,O=C(O)CC1S/C(=N\N=C/c2ccccc2O)N(c2ccc(O)cc2)C1=O (configuration not stated),0.687% (inactive)
14,N#CCOc1ccc(C2=NO[C@@H]3[C@@H]4C[C@@H]([C@H]5C(=O)N(c6ccc7c(c6)OCO7)C(=O)[C@@H]45)[C@H]23)cc1,0.442% (inactive)
15,Cc1ccc(CC2C(=O)N(c3ccc(F)cc3)C(=O)C2C)cc1 (configuration not stated),0.618% (inactive)
16,O=C(c1ccc(F)cc1)c1c[nH]c(C(=O)NCc2cccnc2)c1,0.0496% (inactive)
17,CCC1(C(=O)c2ccccc2)C(c2cccc([N+](=O)[O-])c2)C1(C(=O)OC)C(=O)OC (configuration not stated),-0.612% (inactive)
18,CC(=O)N(CN1C(=O)C2C3C=CC(C3)C2C1=O)c1cccc(Cl)c1 (configuration not stated),0.192% (inactive)
19,CC(NCC(=O)Nc1ccccc1C(=O)NC1CC1)c1ccccc1Cl (configuration not stated),0.355% (inactive)
20,CC(=O)Nc1cccc(NC(=O)c2ccc3c(c2)CCN3S(C)(=O)=O)c1,0.604% (inactive)
21,Cc1cc(NC(=O)CN2C(=O)NC(C)(CCc3ccccc3)C2=O)no1 (configuration not stated),-0.914% (inactive)
